Assay results taken from the supplement of paper PMC3545927.
The other results are listed elsewhere or left out. The true hit rate is not given.

Molecular target: furin, P09958
Experiment: furin cleavage Z-score vs untreated control; higher = more cleavage, active = 3.5 or more, inactive = 1 or less, 8 variable residues between constant flanks
How it was run: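 The cleavage Z-score was derived for purified furin acting on 8-mer peptides held on magnetic beads and fused to a cDNA oligonucleotide. Digests lasted 7.5, 15 or 30 min at 1:10 enzyme:substrate in 50 mM HEPES pH 7.5 with CaCl2 and NaCl. Sequencing counts of released DNA, log-transformed against furin-free reactions, were lowess-adjusted and scaled by median absolute deviation.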

Sequence of furin, P09958 (P09958 whole entry): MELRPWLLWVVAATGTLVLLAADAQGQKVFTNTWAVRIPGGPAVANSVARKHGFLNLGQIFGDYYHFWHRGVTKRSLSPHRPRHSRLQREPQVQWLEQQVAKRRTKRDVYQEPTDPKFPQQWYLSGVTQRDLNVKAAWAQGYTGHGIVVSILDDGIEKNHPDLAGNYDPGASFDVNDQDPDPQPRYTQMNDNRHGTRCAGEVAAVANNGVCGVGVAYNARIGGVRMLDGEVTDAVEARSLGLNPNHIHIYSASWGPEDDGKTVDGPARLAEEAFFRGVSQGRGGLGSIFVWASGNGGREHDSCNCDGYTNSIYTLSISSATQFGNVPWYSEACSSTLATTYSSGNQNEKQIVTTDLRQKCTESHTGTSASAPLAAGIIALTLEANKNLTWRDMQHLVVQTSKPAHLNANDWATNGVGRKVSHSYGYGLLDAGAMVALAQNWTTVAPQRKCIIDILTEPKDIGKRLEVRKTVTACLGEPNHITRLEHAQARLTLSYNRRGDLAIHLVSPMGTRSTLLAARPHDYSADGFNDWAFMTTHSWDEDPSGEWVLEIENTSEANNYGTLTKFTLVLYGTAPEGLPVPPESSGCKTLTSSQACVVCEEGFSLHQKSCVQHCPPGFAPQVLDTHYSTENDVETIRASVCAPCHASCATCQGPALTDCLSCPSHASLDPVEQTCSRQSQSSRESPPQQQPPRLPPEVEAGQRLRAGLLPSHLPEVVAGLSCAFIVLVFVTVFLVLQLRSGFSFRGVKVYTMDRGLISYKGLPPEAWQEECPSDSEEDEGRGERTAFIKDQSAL

Sequence | furin cleavage Z-score (7.5 min) | furin cleavage Z-score (15 min) | furin cleavage Z-score (30 min)
CAEVPCHRDSAGNASASA [HC2391] | 0.533 (inactive) | 1.52 | 1.63
CAFVSLLAPGAGNASASA [HC360] | -0.325 (inactive) | -1.4 (inactive) | -1.08 (inactive)
CAEVPCHDPSAGNASASA [HC2371] | 0.427 (inactive) | 1.64 | 0.537 (inactive)
CAEVPCHRYSAGNASASA [HC2389] | 0.533 (inactive) | 1.28 | 1.5
CADLMEECSQAGNASASA [HC1805] | -0.946 (inactive) | -0.224 (inactive) | -0.925 (inactive)
CALKRMQKRSAGNASASA [FS-610] | 12.7 (active) | 13.3 (active) | 10.5 (active)
CAHLVRQKRAAGNASASA [FS-1008] | 10.3 (active) | 10.1 (active) | 7.65 (active)
CAEAMTRYSAAGNASASA [HC1541] | -0.217 (inactive) | 0.448 (inactive) | -0.963 (inactive)
CAEALRQKRAAGNASASA [FS-227] | 6.68 (active) | 7.12 (active) | 5.04 (active)
CATTPCSGPWAGNASASA [HC1919] | -0.176 (inactive) | 1.46 | 0.343 (inactive)
CAFVLNNTRPAGNASASA [HC429] | -0.02 (inactive) | 0.46 (inactive) | -0.424 (inactive)
CARARKLADEAGNASASA [FS-2887] | 0.23 (inactive) | -0.74 (inactive) | -2.19 (inactive)
CARARRLRREAGNASASA [FS-288] | 12.9 (active) | 12.3 (active) | 9.18 (active)
CARRLRARREAGNASASA [FS-291] | 9.55 (active) | 8.95 (active) | 6.29 (active)
CARARRSMDEAGNASASA [FS-2203] | 10.2 (active) | 11.1 (active) | 8.05 (active)
CARARRRSAEAGNASASA [FS-2889] | 2.93 | 2.98 | 4.07 (active)
CARRLREAVQAGNASASA [FS-2071] | 0.989 (inactive) | -0.0587 (inactive) | 2.28
CARARRRTPTAGNASASA [FS-1995] | 0.355 (inactive) | 2.75 | 0.804 (inactive)
CAVTKYIMTCAGNASASA [HC981] | -0.549 (inactive) | -0.794 (inactive) | 0.2 (inactive)
CAEVPCHHPSAGNASASA [HC2375] | 0.748 (inactive) | 1.23 | 0.223 (inactive)
CAAPNYTFALAGNASASA [HC1198] | -1.92 (inactive) | -0.299 (inactive) | -0.368 (inactive)
CAGDPPQPEYAGNASASA [HC1546] | -0.406 (inactive) | -0.628 (inactive) | 0.347 (inactive)
CARVRRQIHAAGNASASA [FS-2319] | 8.32 (active) | 8.68 (active) | 7.57 (active)
CARVRKDGGGAGNASASA [FS-2842] | -0.741 (inactive) | 1.03 | -1.03 (inactive)
CARCWVAMTPAGNASASA [HC279] | -1.59 (inactive) | 1.01 | -0.0231 (inactive)
CARVRRLFCRAGNASASA [FS-2245] | 0.941 (inactive) | 1.51 | 0.361 (inactive)
CARVRRAIPRAGNASASA [FS-3123] | 5.13 (active) | 4.64 (active) | 6.32 (active)
CARVRRAATPAGNASASA [FS-2621] | 11.8 (active) | 12.6 (active) | 10.3 (active)
CASVSHARPRAGNASASA [HC1652] | 0.173 (inactive) | -1.3 (inactive) | -0.282 (inactive)
CARVRRAGQGAGNASASA [FS-2106] | 3.76 (active) | 5.43 (active) | 4.94 (active)
